For some assays here: Measured potencies and affinities stand elsewhere.
Legend:
Design in all cases: scale not given: direction of the effect not stated beside the values
[1] = molecular target: Protein translocase subunit SecA (Escherichia coli (strain K12)) (UniProt P10408); assay: Assay to Identify E. coli SecA ATPase Inhibitors; assay type: functional; details: 30 µM
[2] = molecular target: T1, Ubiquitin-activating enzyme e1, putative (Leishmania donovani (strain BPK282A1)) (UniProt E9BSI1); assay: Leishmania donovani Ubiquitin Activating Enzyme (LdE1); assay type: functional; details: 30 µM
T1 sequence (whole entry): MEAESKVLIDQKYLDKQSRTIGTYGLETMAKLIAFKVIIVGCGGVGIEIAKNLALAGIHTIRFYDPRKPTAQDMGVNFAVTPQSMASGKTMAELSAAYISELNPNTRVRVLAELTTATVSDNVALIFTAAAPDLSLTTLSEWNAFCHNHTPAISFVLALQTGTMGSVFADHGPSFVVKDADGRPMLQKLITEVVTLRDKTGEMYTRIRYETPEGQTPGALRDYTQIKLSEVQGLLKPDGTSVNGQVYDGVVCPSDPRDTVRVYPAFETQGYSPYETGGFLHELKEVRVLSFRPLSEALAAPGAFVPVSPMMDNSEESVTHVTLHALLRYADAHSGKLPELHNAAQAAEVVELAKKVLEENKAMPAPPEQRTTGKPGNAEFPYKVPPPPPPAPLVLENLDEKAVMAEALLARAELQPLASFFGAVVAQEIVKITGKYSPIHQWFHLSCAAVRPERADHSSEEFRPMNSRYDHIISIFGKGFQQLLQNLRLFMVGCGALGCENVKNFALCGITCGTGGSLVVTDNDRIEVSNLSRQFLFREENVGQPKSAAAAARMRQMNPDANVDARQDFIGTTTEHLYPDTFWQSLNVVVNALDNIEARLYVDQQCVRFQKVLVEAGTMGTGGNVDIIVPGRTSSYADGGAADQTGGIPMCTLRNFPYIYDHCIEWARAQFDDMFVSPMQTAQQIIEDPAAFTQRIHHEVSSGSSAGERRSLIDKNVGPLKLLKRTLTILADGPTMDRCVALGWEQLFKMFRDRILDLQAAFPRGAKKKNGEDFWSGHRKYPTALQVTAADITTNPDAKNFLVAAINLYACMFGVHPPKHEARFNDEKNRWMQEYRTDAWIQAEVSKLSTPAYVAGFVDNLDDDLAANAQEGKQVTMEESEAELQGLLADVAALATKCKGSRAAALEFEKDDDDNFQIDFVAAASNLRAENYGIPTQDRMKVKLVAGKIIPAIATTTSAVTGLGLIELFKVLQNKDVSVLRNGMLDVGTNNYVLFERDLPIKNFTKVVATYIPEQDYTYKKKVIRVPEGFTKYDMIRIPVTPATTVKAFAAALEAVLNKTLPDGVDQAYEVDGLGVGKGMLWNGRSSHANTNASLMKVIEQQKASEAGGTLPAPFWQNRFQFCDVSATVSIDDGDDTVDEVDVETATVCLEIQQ

[3] = molecular target: AMP-activated protein kinase, AMPK (Homo sapiens) (UniProt P54646+O43741+P54619+Q9UGJ0+Q9Y478+Q13131+Q9UGI9); assay: AMP-dependent Kinase enzyme assay. An in vitro enzyme assay that detects ADP turnover that is directly proportional to AMPK activity. This uses naive AMPK that is activated during the assay with MK-8722; assay type: functional; details: 30 µM
[4] = molecular target: Sialic acid-binding Ig-like lectin 9 (Homo sapiens) (UniProt Q9Y336); assay: Hs-Siglec9 ALPHAscreen SOP 20170721; details: 10 µM
Chain of Sialic acid-binding Ig-like lectin 9 (Homo sapiens) (Q9Y336 whole entry): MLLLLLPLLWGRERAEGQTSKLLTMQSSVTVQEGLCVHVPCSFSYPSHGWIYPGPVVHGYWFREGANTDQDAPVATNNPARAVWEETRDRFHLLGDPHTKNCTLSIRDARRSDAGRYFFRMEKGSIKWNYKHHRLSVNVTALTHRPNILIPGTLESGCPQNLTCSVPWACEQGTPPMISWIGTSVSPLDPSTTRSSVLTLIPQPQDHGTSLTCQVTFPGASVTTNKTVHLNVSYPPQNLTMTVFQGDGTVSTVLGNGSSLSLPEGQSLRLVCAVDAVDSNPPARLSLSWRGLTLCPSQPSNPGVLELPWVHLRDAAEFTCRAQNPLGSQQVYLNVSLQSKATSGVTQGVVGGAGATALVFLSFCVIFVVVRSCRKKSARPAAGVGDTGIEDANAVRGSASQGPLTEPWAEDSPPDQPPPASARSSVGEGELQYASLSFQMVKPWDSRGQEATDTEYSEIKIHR

Trypanosoma cruzi = assay: Trypanosoma cruzi phosphomannomutase and mannose-1-phosphate guanylyltransferase assay; assay type: functional; details: 10 µM
[5] = molecular target: T2, Arginase-2, mitochondrial (Homo sapiens) (UniProt P78540); assay: in vitro enzyme assay to detect the production of urea directly proportional to the activity of Arginase II; assay type: functional; details: 33.3 µM; also: in the data most compounds retested in dose-response had high values
T2 sequence (whole entry): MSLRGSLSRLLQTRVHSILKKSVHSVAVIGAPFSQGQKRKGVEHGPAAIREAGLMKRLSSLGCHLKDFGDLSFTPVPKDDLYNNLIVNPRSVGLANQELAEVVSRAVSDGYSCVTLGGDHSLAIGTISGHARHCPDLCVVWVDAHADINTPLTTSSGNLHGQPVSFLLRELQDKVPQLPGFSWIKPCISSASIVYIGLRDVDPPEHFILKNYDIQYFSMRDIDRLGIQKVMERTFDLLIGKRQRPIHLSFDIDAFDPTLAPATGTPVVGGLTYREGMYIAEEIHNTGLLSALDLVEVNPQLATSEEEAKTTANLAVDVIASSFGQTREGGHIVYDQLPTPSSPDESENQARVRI

[6] = molecular target: T3, Proteasome subunit beta (Trypanosoma cruzi) (UniProt O96673); assay: Trypanosoma cruzi proteasome chymotrypsin-like activity (TcProtChymo) assay.; also: in the data most compounds retested in dose-response had high values; assay type: functional; details: 9.37 µM
T3 sequence (whole entry): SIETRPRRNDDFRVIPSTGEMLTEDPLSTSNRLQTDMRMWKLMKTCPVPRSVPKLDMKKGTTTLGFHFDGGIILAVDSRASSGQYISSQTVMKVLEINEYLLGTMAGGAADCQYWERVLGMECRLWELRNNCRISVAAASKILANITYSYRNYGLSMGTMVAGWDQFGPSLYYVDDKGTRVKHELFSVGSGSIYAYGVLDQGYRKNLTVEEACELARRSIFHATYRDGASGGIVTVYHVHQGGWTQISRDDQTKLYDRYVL

Homo sapiens = organism: Homo sapiens; assay: To identify inhibition of the IFN signalling (Jak-Stat) pathway via expression of an eGFP reporter gene under the control of an IFN-stimulated response element (ISRE) containing MxA promoter.; assay type: functional; details: 30 µM
[7] = molecular target: T4, Tyrosyl-tRNA synthetase, putative (Trypanosoma cruzi (strain CL Brener)) (UniProt Q4DSP6); assay: Trypanosoma cruzi tyrosyl tRNA synthetase (TcYRS) _High Tyrosine SOP; assay type: functional; details: 30 µM; also: in the data most compounds retested in dose-response had high values
T4 sequence (whole entry): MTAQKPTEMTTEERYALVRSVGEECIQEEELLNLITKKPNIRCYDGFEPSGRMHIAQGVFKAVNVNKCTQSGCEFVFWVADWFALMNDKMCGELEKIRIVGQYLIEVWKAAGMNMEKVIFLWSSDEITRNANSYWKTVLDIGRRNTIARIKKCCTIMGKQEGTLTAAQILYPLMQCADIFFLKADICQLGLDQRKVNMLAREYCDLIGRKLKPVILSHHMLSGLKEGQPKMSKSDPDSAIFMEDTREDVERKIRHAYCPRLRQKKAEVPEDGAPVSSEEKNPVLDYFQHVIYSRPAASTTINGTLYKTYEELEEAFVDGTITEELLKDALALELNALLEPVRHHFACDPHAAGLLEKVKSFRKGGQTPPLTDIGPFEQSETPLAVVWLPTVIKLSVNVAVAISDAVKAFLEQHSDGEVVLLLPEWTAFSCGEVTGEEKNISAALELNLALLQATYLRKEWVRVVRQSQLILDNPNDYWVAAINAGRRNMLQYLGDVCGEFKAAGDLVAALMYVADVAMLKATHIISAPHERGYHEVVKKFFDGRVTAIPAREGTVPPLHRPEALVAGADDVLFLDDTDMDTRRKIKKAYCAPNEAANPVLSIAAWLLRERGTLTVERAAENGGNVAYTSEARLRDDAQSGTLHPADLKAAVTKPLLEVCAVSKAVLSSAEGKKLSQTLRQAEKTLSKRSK

[8] = molecular target: T4, Tyrosyl-tRNA synthetase, putative (Trypanosoma cruzi (strain CL Brener)); assay: Trypanosoma cruzi tyrosyl tRNA synthetase (TcYRS) SOP; assay type: functional; details: 30 µM
[9] = molecular target: Chromo domain-containing protein 1 (Saccharomyces cerevisiae (strain ATCC 204508 / S288c) (Baker's yeast)) (UniProt P32657); assay: ScCHD-1 Enzyme Inhibition Assay; assay type: functional; details: 30 µM; also: in the data most compounds retested in dose-response had high values
Chain of Chromo domain-containing protein 1 (Saccharomyces cerevisiae (strain ATCC 204508 / S288c) (Baker's yeast)) (P32657 whole entry, the tested form may be a part): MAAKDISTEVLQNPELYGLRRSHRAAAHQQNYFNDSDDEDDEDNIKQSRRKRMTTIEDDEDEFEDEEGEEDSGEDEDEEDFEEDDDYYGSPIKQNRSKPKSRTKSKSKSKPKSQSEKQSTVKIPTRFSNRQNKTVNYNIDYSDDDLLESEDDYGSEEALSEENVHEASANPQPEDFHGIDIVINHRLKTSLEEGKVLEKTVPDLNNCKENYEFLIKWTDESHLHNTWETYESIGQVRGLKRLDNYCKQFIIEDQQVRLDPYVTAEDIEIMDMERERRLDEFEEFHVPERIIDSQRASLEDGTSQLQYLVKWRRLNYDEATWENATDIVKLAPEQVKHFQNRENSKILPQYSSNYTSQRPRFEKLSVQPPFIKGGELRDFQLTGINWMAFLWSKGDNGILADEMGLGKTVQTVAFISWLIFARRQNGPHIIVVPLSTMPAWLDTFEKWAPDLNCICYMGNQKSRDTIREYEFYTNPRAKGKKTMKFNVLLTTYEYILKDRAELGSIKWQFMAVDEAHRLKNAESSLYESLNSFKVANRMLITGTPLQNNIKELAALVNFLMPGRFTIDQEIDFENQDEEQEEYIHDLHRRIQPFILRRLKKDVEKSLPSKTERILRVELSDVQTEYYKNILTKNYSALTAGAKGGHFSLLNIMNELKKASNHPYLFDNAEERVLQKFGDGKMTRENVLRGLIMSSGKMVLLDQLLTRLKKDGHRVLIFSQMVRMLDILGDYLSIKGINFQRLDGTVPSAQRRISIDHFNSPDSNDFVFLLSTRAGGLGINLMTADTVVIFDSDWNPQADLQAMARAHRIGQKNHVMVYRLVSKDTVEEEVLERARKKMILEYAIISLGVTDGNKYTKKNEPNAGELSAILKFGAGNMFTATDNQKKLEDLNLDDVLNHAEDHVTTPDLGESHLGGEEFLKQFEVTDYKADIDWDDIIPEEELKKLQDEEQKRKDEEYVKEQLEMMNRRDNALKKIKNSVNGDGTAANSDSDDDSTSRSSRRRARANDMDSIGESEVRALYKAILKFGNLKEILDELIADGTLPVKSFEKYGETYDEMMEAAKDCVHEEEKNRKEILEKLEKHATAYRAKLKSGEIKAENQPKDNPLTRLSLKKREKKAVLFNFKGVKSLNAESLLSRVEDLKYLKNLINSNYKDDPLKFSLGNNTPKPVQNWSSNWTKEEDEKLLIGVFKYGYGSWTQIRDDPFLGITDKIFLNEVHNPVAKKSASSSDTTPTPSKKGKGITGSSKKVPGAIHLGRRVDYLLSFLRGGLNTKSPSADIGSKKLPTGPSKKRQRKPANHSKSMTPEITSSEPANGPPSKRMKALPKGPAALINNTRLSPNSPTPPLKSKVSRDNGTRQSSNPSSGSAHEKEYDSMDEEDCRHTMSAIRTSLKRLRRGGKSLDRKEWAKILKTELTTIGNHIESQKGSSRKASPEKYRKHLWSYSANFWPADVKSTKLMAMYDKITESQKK

Chain of Protein translocase subunit SecA (Escherichia coli (strain K12)) (P10408 whole entry): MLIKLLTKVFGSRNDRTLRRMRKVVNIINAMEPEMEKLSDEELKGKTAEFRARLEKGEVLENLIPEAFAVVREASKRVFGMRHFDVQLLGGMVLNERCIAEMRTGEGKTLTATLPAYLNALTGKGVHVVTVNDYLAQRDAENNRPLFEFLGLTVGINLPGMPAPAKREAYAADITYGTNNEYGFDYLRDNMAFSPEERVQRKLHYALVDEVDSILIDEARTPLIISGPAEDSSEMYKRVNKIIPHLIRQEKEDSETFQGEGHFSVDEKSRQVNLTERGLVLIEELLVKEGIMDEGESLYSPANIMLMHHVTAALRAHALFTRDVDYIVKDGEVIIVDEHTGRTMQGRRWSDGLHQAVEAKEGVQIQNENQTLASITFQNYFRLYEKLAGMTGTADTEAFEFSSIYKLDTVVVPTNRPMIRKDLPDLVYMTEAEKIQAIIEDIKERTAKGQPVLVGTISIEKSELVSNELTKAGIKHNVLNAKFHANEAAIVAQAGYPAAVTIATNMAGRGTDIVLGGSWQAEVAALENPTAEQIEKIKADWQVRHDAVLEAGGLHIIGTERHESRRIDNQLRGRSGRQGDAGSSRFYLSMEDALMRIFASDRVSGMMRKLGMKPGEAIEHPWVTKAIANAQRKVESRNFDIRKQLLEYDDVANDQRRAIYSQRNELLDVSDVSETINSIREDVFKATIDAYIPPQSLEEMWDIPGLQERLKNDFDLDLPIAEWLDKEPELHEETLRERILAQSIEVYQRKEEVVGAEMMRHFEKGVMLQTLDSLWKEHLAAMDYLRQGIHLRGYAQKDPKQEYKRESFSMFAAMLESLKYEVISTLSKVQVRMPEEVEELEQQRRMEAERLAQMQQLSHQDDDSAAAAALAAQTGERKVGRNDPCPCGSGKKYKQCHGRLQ

Row | Structure (SMILES) | Percent Effect [1] [%] | Percent Effect [2] [%] | Percent Effect [3] [%] | Percent Effect [4] [%] | Percent Effect (Trypanosoma cruzi) [%] | Percent Effect [5] [%] | Percent Effect [6] [%] | Percent Effect (Homo sapiens) [%] | Percent Effect [7] [%] | Percent Effect [8] [%] | Percent Effect [9] [%]
1 | c1cc2c(cc1C1CCCN1Cc1nnnn1C1CC1)OCCO2 (configuration not stated) | -3.24 | 6.94 | -13.5 | 29.5 | 6.32 | -5.74 | 4.39 | -5.04 | 5.26 | 15.4 | -4.08
2 | Cc1cc(CN2CCN(C(=O)c3sccc3C3CC3)CC2)on1 | -1.18 | 10.4 | 2.54 | -6.72 | -7.35 | 1.05 | 9.62 | 18.1 | 4.76 | 18.8 | -15.4
3 | O=C(CCc1nccs1)N1CCCC(N2CCNC2=O)C1 (configuration not stated) | -3.25 | 11 | 5.41 | -1.3 | -2.35 | 5 | 8.16 | 4.48 | 4.3 | 10 | -4.2
4 | COc1cccc(CNC(=O)C(c2cccc(F)c2)N2CCOCC2)c1 (configuration not stated) | -6.42 | 18.4 | -1.09 | 6.14 | 2.82 | -5.92 | 4.12 | 5.78 | 6.38 | 18.2 | -11.1
5 | CCc1nc(NS(=O)(=O)c2ccc(F)cc2C)no1 | -4.36 | -2.67 | -5.09 | 21.3 | 8.67 | -0.521 | -0.872 | 15.9 | 0.546 | 6.17 | -1.94
6 | Cc1cc(=O)n2ncnc2n1CC(O)c1ccccc1Cl (configuration not stated) | -0.278 | 7.89 | 6.81 | -5.31 | -6.52 | -8.28 | 18.1 | -6.46 | 3.19 | 7.79 | -2.48
7 | Cc1ccccc1CS(=O)(=O)CC(=O)NC1CCCCNC1=O (configuration not stated) | -5.33 | 18.2 | -2.46 | 11 | 4.87 | -4.98 | 8.62 | 11 | 4.85 | 21.9 | -8.24
8 | Cc1n[nH]c(C2CN(C(=O)c3cnc[nH]3)CCO2)n1 (configuration not stated) | -2.98 | 7.79 | 4.4 | 7.68 | 3.62 | -1.05 | 12.8 | -9.06 | 5.71 | 21.2 | -19.1
9 | Cc1ccc(NS(=O)(=O)c2cc3c(c(C(=O)O)c2)OCCO3)c(F)c1 | -10.1 | 13.2 | -8.4 | 15.9 | 10.6 | 1.08 | 11.2 | -1.31 | 2.46 | 13.6 | -9.81
10 | CCn1ncc2c1C(COCC1CC1)CN(C(=O)c1cccs1)C2 (configuration not stated) | 1.75 | 24.7 | -1.43 | 2.69 | -0.794 | -6.39 | 13.6 | 21.1 | 7.29 | 13.6 | -3.6
11 | Cc1ccc2c(n1)N(CCn1cccn1)CCN(C(=O)CC1CC1)C2 | -3.68 | 5.41 | -9.57 | 3.09 | -4.4 | 1.74 | 10.6 | 10.3 | -5.38 | 11.1 | -7.62
12 | c1cnc(NCc2noc3c2CN(CCN2CCCC2)CC3)nc1 | -1.82 | 8 | -2.08 | 10.5 | 3.48 | -47.5 | 18.1 | -3.46 | 6.25 | 22.5 | -8.39
13 | CC(C)N1CCC(Cc2cc(-c3cccc(C(=O)O)c3)ncn2)C1 (configuration not stated) | 1.6 | -9.46 | 7.52 | 4.36 | -1.78 | -0.232 | 2.5 | 0.46 | 2.15 | 1.3 | 20.8
14 | CC(NC(=O)NCc1ccoc1)c1ccc2c(c1)CCC(=O)N2 (configuration not stated) | -9.31 | -7.79 | -9.15 | 13 | 12.2 | 2.49 | 28.6 | 16.5 | 8.74 | 24.4 | -9.68
15 | Cc1nnc(C2Cc3ccccc3CN2Cc2ncc(C(C)(C)C)o2)o1 (configuration not stated) | -1.87 | 15.6 | 3.3 | -12.9 | -3.82 | -1.05 | 20.8 | 27.9 | 8.57 | 11.8 | -17.8
16 | O=C(Nc1cnn(CCN2CCOCC2)c1)c1ccccc1O | -4.19 | 26.3 | -17.4 | 2.22 | 3.57 | 4.6 | 16.9 | -2.35 | 6.37 | 19.5 | -12.5
17 | CCC1=N[C@@]2(CC[C@@H]3CN(C(=O)Nc4ccc(F)cc4)C[C@@H]32)C(=O)N1 | -5.91 | 5.41 | -0.761 | -2.41 | 7.42 | -2.5 | 13.1 | -26.3 | 7.92 | 8.54 | -6.29
18 | Cc1nnc([C@@H]2CC[C@@H]3[C@@H](CCN3S(=O)(=O)c3cccnc3)O2)o1 | -6.5 | 10.8 | 7.11 | -2.36 | -1.07 | 6.05 | 15.7 | -6.25 | 15.1 | 12.8 | -1.2
19 | NC(=O)c1ccc(CN2CCCC(O)C2)cc1 (configuration not stated) | -2.93 | 13.5 | -3.22 | -5.21 | 4.69 | 37.5 | 17.2 | 0.641 | 5.94 | 15.8 | -0.618
20 | Cc1nc2ccccc2nc1CN1CCCC1Cn1cncn1 (configuration not stated) | -0.371 | 20.8 | -4.59 | -7.28 | 3.23 | 1.9 | 19.5 | 13.1 | 16.2 | 21.2 | -23.2
21 | CCc1cnc(CN(C(C)=O)C2CCN(CCc3cnn(C)c3)C2)o1 (configuration not stated) | -2.73 | 18.4 | -1.21 | -1.24 | -1.21 | 2.16 | 9.56 | -1.17 | 7.39 | 18.5 | -6.82
22 | Cc1cccc(CN2CCc3ncnc(C)c3CC2)n1 | 1.12 | 8.22 | 5.73 | 7.82 | -5.75 | -0.798 | 13.4 | 4.7 | -1.04 | 8.64 | -4.79
